# In the OligoGym collection:
# Biological target: BABAM1
# Assay: pooled miR-30 sensor sort-seq; sequence = guide strand
# Conditions: shRNA
# Further: reference of the scale not given here.
row,Sequence,sensor-assay potency score (higher = more potent)
1,AAACTCGTGGCTTTTGTCGATC,-1.23
2,AAACATATCCTTCCAACTCATC,-1.73
3,TTGGCAGTGACATTTCCTCTGA,-0.685
4,TATCCTTCCAACTCATCTCCTC,0.00157
5,ATCGTCTGCACGTTCTCTGTGA,-0.356
6,TTCTGGGAGACATTGAGGGCGT,-0.794
7,TTCTCTGGACAGTTGACCCTTG,0.0913
8,TTTGTCCGCACGAACATCTCAA,-0.413
9,TCGATCTTGTGTTTTGTCCGCA,0.0335
10,TTATCCATGACAAACTAGGAGT,-0.739
11,TTTCTCTGGACAGTTGACCCTT,0.0375

# Biological target: BARX2
# Assay: as above
# Conditions: shRNA
row,Sequence,sensor-assay potency score (higher = more potent)
1,TTTCTCAAAGTAATCGCAGGTC,0.887
2,TTAAGAACCATTTTCTTCCATT,-0.688
3,TGCTTCACAGAGCTCCTCCTGC,-0.821
4,TCAGCTTCAATCTCTTCTGATG,-1.18
